# FLuc counter – qHTS profiling assay for firefly luciferase inhibitor/activator using purifed enzyme and Km concentrations of substrates (counterscreen for miR-21 project); hit rate 6.9% among 360,000; AID 588342, 2011; Luciferin 4-monooxygenase (Photinus pyralis), P08659; purified FLuc, Km substrates, luminescence inhibition; Potency, µM (series often up to 57.5 µM), without a hit: top-dose activity change, negative = inhibition, usual class: inhibitors;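 also: plate controls were vehicle for no effect and reference inhibitor for full effect; nearly all actives have a fitted effect of over 55% in size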
# Target sequence (P08659 whole entry, looked up): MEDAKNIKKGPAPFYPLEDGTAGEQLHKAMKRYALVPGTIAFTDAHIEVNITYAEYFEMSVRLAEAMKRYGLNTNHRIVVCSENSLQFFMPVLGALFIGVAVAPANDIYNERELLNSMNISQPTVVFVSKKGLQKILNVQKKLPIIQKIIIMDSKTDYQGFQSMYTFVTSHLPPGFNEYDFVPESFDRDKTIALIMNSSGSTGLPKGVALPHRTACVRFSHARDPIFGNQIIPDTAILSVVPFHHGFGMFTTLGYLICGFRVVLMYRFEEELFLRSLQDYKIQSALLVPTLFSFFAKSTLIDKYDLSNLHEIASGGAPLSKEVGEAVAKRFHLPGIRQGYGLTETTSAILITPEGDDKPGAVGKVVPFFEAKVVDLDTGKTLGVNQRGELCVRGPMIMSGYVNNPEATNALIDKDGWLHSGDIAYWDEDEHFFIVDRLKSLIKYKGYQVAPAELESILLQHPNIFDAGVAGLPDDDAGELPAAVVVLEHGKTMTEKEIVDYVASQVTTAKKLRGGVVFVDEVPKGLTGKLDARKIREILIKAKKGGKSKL
#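 Purified P. pyralis luciferase, 10 nM final, with Km-level 10 uM D-luciferin and 10 uM ATP in 50 mM Tris acetate pH 7.5, 10 mM Mg acetate, 0.01% Tween-20, 0.05% BSA; 6-point qHTS titration about 60 µM downward; luminescence read.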
# SMN2 splice enh – qHTS Assay for Enhancers of SMN2 Splice Variant Expression; HEK293 SMN2-luciferase splicing reporter, luminescence, 30-36 h; Potency, µM (series often up to 46.1 µM), inactives show top-dose activity change, positive = activation, usual class: activators; hit rate 2.8% among 210,000; AID 1458, 2008; also: % of control where 0% means no effect; nearly all actives have a fitted effect of over 55% in size
#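 HEK293 cells carry an SMN2 minigene-luciferase reporter in which exon 7 inclusion puts luciferase in frame. Cells were seeded at 2000 cells/well, attached for 10-12 hours, then exposed to compounds for 30-36 hours at 37C before ONE-Glo luminescence.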
# Luc counter – Counterscreen for Luciferase (Kinase-Glo TM) Inhibition; AID 1379, 2008; hit rate 0.28% among 200,000; Luciferin 4-monooxygenase (Photuris pensylvanica), Q27757; Kinase-Glo luciferase, ATP luminescence, 8 min; Potency, µM (doses to about 38.3 µM), for the others: top-dose activity change, negative = inhibition, actives largely listed as inhibitors; also: % is scaled to controls: 0 for no effect and ±100 for the full control effect; nearly all actives have a fitted effect of over 60% in size
#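 Substrate mix (final 50 mM imidazole pH 7.2, 50 mM KCl, 7 mM MgCl2, 10 uM ATP, 0.01% Tween 20, 0.05% BSA) plus pin-tool compound, then Kinase-Glo detection mix; 8 min ambient, luminescence read.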
# NPC1 promoter act – qHTS Assay for NPC1 Promoter Activators; hit rate 2.4% among 320,000; Huh7 NPC1 promoter luciferase reporter, 24 h; AID 485313, 2010; Potency, µM (series often up to 9.22 µM), inactives show at the top dose activation, hits mostly activators; also: % of control where 0% means no effect; nearly all actives have a fitted effect of over 60% in size
#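 Huh7 reporter cells (NPC1 promoter driving luciferase) are dosed with compound for 24 h at 37 °C, 5% CO2; luciferase detection reagent is then added and luminescence measured after 10 min at ambient temperature.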
# Rab9 promoter act – qHTS Assay for Rab9 Promoter Activators | Huh7 Rab9 promoter-luciferase reporter, luminescence, 24 h | Potency, µM (titrated, usually from 9.22 µM), for inactives: top-dose activation, negative = inhibition, hits mostly activators | hit rate 2.8% among 320,000 | AID 485297, 2010; also: % of control where 0% means no effect; nearly all actives have a fitted effect of over 60% in size
#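 Quantitative HTS format; Huh7 Rab9-luciferase reporter cells (1500/well) receive compound 2 h post-plating, incubate 24 h at 37 °C, then get luciferase reagent for 10 min before luminescence reading.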
# * = called active by the depositor; u = inconclusive; x = no result given; [ ] = remark or other dose. The list is not random: actives were taken first. Their share in the collection is about 7.3%. Calls follow the shape of the dose curve; as a rule, active = well fitted curve in the direction sought with a large enough effect; inconclusive = small, poorly fitted or top-dose-only effect, or another doubt; inactive = no such curve, though single readings can be large; an effect the other way counts as inactive or inconclusive. Potency is read from the fitted curve at half-maximal effect.
SMILES,FLuc counter,SMN2 splice enh,Luc counter,NPC1 promoter act,Rab9 promoter act
Cc1ccc2nc(-c3ccc(O)cc3)oc2c1,0.95µM*,x,x,2.5µM*,u
Cc1cccc(S(=O)(=O)Nc2ccc(-c3cn4ccccc4n3)cc2)c1,17µM*,u,2%,27%,u
COC(=O)c1ccccc1Oc1cnc2ccccc2n1,-3%,x,x,2%,-3%
Cc1ccc(-c2nc3cccnc3s2)cc1NS(=O)(=O)c1cccs1,27µM*,x,x,10%,15%
CCOC(=O)c1c(C)nc2c(c1-c1cc(OC)ccc1OC)C(=O)c1ccccc1-2,1%,-10%,1%,-1%,-10%
O=C(CCCN1C(=O)S/C(=C\C=C\c2ccccc2)C1=O)Nc1ccc(O)cc1,u,x,x,u,24%
COc1ccccc1CNC(=O)CSc1nc2nc(C)c(Cc3ccccc3C)c(C)n2n1,-2%,-25%,x,x,x
O=C(N/N=C/c1ccccn1)c1cc(-c2cccc3ccccc23)n[nH]1,u,23%,1%,7%,3%
COc1ccc(-c2cc(=O)c3ccccc3o2)cc1,6µM*,10µM*,-13%,2.5µM*,2µM*
CC(C)c1ccc(O)c(NC(=O)c2ncn[nH]2)c1,u,-14%,-2%,-5%,18%
COCCn1c(C)cc(O)c(C(c2ccc(OC)cc2)N2CCN(c3ccccc3)CC2)c1=O (stereo not drawn),-11%,x,x,x,x
COc1ccc(-c2cc(C(F)(F)F)nc(SCC(=O)NC(C)c3ccccc3)n2)cc1 (stereo not drawn),-1%,-7%,x,x,x
COc1cccc(-c2nn(C)c3sc(C(=O)N4CCN(c5cccc(C(F)(F)F)c5)CC4)cc23)c1,1%,-14%,x,x,x
COc1cn(CC(=O)Nc2ccc(F)cc2)c(CN2CCCCC2)cc1=O,-1%,x,x,x,x
O=C(O)c1cccc(N/N=C/c2ccc(OC(F)(F)F)cc2)c1,0.067µM*,x,x,u,0.032µM*
O=C(N/N=C/c1ccccn1)c1ccc(Br)o1,-22%,-12%,-8%,-4%,0%
Cn1c(=O)n(C)c2cc(NS(=O)(=O)c3ccc(F)cc3)c(NCc3ccccc3)cc21,17µM*,0.89µM*,x,x,x
COc1ccc(C(=O)Sc2ccc(Cl)cc2)cc1OC,2.7µM*,3%,-3%,-14%,-4%
Cc1ccc(-c2cc(C(=O)Nc3nccs3)c3ccccc3n2)c(C)c1,-6%,-43%,0%,-3%,-3%
CCOC(=O)c1oc2c(c1C)-c1nn(Cc3cccc(Cl)c3)cc1CC2,-4%,-17%,x,x,x
CC1CCN(C(=O)c2ccc(-c3ccccc3Cl)o2)CC1,2.1µM*,x,x,0.89µM*,0.32µM*
N#Cc1cnn2c(N)c(-c3ccc(Cl)cc3)cnc12,-6%,1%,0%,0%,18%
CCc1ccc(-c2cc(C(=O)NCCCn3ccnc3)c3ccccc3n2)s1,4.8µM*,-1%,-2%,6%,20%
Cc1cc(F)ccc1NC(=O)CCS(=O)(=O)c1ccc2c(c1)NC(=O)CO2,-16%,x,x,x,x
O=C(CSc1nc(-c2ccc(Cl)cc2)cs1)Nc1cccc([N+](=O)[O-])c1,9.5µM*,-60%,1%,2%,-7%
SMILES,FLuc counter,SMN2 splice enh,Luc counter,NPC1 promoter act,Rab9 promoter act
Cc1cc(C)cc(NC(=O)CN2C(=O)c3ccccc3Sc3ncccc32)c1,-1%,x,x,x,x
COC(=O)c1cc(C(=O)c2cc(F)ccc2O)cn2c(=O)c3c(C)c(C)sc3nc12,u,x,x,-2%,-1%
COc1ccc(-c2nnc3c4ccccc4c(C)nn23)cc1,15µM*,u,8%,u,u
Cc1ccc(OCC(=O)Nc2ccc3nn(-c4ccc(Cl)cc4)nc3c2)cc1,2%,-16%,x,x,x
COc1ccc(CCNC(=O)Cn2cc(S(=O)(=O)Cc3ccc(F)cc3)c3ccccc32)cc1OC,4%,x,x,x,x
Cc1cccc(NC(=O)C2CCCN(S(=O)(=O)c3cccc4nonc34)C2)c1C (stereo not drawn),-3%,-11%,x,x,x
COc1cccc(NC(=O)COc2ccc(C)cc2)c1,12µM*,-51%,-21%,-2%,12%
CC1CCN(CC[S-])CC1.O.O.[Cl][Pt],x,-4%[9.22 µM],-5%[7.66 µM],x,x
COc1ccc(C(=O)Nc2ccc3ccccc3c2)cc1OC,9.5µM*,x,x,2.8µM*,u
CC1=Nc2cc(C(=O)NC3CCCC3)ccc2Sc2ccc(C)cc21,-13%,-33%,x,x,x
CN(C)c1ccc(NC(=S)NC(=O)/C=C/c2ccc(Cl)cc2)cc1,4.8µM*,44%,2%,16%,21%
O=C(NCc1cccc(Cl)c1)c1ccc2nc(N3CCCCC3)sc2c1,u,19%,x,x,x
CC/C(=N\Nc1nncc2ccccc12)c1ccc(F)cc1,12µM*,x,x,u,u
Cc1cccc(NCc2nc3ccccc3n2C)c1,24µM*,u,-18%,u,3.2µM*
CCOC(=O)c1cc(C(=O)Nc2ccccc2F)nn1C,8.5µM*,13µM*,-11%,2.2µM*,2µM*
CCCn1c2ccccc2c2cnn(CC(=O)NCCc3ccc(S(N)(=O)=O)cc3)c(=O)c21,-3%,x,x,x,x
Cc1c(C(N)=O)nnn1-c1ccc(Br)cc1,-2%,x,x,x,x
C/C(N)=C(/C#N)C(=O)CSc1ccc2c(c1)OCCO2,12µM*,13µM*,-10%,3.2µM*,2.8µM*
Cc1nn(-c2ccccc2)c(Cl)c1/C=N/NC(=O)c1ccc(CNc2ccccc2)o1,2.1µM*,u,2%,15%,5%
COc1cc(NC(=S)NC(=O)c2ccco2)ccc1NC(=O)C(C)C,u,18%,-3%,8%,21%
CC(C)C(NC(=O)c1cccs1)C(=O)NC1=NCCS1 (stereo not drawn),2%,-2%,-1%,0%,-8%
CCOC(=O)CNC(=O)O[C@H]1C(=O)c2ccc(OC)cc2O[C@@H]1c1ccc2c(c1)OCO2,x,24%,-4%,x,x
O=C(/C=C\c1cn(-c2ccccc2)nc1-c1ccccc1)Nc1nccs1,u,2%,-1%,11%,-1%
COC(=O)c1cc(C)nc2c1c(=O)nc(SCc1cccc(C(F)(F)F)c1)n2C1CC1,-12%,x,x,x,x
Cc1ccc2nc(-c3ccc(NC(=O)CN4CCN(c5ccccn5)CC4)cc3)sc2c1,11µM*,x,x,u,u
Cc1ccc(-n2c(C)cc(/C=N/NC(=O)c3ccncc3)c2C)cc1,5.4µM*,-27%,-6%,1%,4%
CC(=O)c1cccc(NC(=O)c2cc(C)nc3c2c(C)nn3-c2cccc(Cl)c2C)c1,-2%,x,x,x,x
COc1cccc(N2CCN(C(=O)C3Cc4ccccc4N3C(C)=O)CC2)c1 (stereo not drawn),-8%,x,x,x,x
O=C(COc1ccccc1)Nc1cccc(-c2nc3ccccc3[nH]2)c1,17µM*,u,-7%,-1%,-1%

# Compound activity from PubChem.
